# Source: PubChem BioAssay (several laboratories)
# An excerpt weighted towards active compounds, which were near 3.2% of everything screened.
# dFosB act – mouse delta FosB homodimer activation. activation, % at 25 µM. purified delta FosB, TAMRA-CDK5 oligo fluorescence polarization; percent of positive-control signal above neutral wells. P13346. AID 493131. hit rate 0.99% among 340,000;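 active = mean activation above about 17%, with every replicate also reaching it, limit read from the data, passing the limit was not always enough; inconclusive = only one of the two conditions met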
# Target sequence (P13346 whole entry, looked up): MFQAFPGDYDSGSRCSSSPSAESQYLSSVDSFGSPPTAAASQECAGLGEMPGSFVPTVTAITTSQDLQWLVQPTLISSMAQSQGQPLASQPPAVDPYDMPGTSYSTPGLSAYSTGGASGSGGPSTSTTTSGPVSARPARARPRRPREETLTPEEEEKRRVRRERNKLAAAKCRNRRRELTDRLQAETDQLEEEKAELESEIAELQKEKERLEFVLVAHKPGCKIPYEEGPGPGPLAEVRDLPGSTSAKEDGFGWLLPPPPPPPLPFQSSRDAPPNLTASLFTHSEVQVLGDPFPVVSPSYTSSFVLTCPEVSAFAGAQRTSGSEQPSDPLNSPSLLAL
# CDK5 p35 inh – blocks human CDK5/p35 kinase activity; inhibition, % at 10 µM; AID 488839; Q00535+Q15078; Recombinant CDK5/p35, ADP-Glo luminescence, 60 min; hit rate 0.01% among 330,000;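 active = highest replicate inhibition of at least 50% and at least 75% of replicates reaching 50%; inconclusive = only one of the two criteria met; inactive = both criteria failed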;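 note: plate controls were DMSO neutral control for no effect and GW8510 at 10 µM for full effect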
# esBAF inh – SWI/SNF esBAF complex inhibition; mouse ES cells, Bmi1-luciferase knock-in reporter, 24 h; 100% = twice the neutral-well signal; AID 602393; reporter increase, % at 12.5 µM; hit rate 2% among 350,000; in the data active = activation above about 40%; inconclusive = no clear call, values can overlap the other calls;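 note: 0% = median of the plate's neutral control wells and 100% = double that signal; a rise in the Bmi1 reporter signal indicates esBAF inhibition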
# SMARCA2 act – activators of SMARCA2 function. MG213 cells, MMTV-luciferase reporter, dexamethasone, overnight. activation, % at 9.1 µM. hit rate 1% among 370,000; in the data active = activation above about 7.8%;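 note: 0% = vehicle wells and 100% = reference activator wells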
# DYRK1A inh – inhibitors of rat Dyrk1A kinase | ADP-Glo luminescence, NFATc1 peptide | inhibition, % at 12.5 µM | hit rate 0.43% among 310,000 | AID 504441; in the data active = inhibition above about 50%;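 note: plate controls were vehicle with enzyme for no effect and no enzyme for full effect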
# Rtt109 HAT inh – blocks Candida albicans Rtt109/Vps75 acetyltransferase activity; purified Rtt109/Vps75, ThioGlo CoA-SH fluorescence, 4 h; AID 540336; Q5AAJ8; hit rate 0.16% among 330,000; inhibition, % at 34.9 µM;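 active = inhibition of at least 50% in every replicate; inconclusive = best replicate reaches 50% inhibition but some replicates fall short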
# Target sequence (Q5AAJ8 whole entry, looked up): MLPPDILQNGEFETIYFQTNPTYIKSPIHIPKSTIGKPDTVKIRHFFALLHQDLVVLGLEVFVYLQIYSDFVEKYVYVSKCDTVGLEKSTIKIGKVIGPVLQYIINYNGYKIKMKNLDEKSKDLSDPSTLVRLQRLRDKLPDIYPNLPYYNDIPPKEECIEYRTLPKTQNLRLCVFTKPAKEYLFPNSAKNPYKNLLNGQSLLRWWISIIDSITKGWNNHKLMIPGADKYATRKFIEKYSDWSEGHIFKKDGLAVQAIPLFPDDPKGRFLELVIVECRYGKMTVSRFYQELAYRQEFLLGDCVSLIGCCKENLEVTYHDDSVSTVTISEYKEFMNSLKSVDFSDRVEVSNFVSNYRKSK
# Numbers without * were called inactive; ? = inconclusive; . = no result given.
SMILES,dFosB act,CDK5 p35 inh,esBAF inh,SMARCA2 act,DYRK1A inh,Rtt109 HAT inh
Cc1ccc(C(=O)Cn2cnc3ccccc3c2=O)cc1C,-1.0,0.0,56.8*,1.1,10.1,-4.6
CCc1ccc2nc(NC(=O)C3CCN(c4ncnc5sc(C)c(C)c45)CC3)sc2c1,10.9,0.3,59.5*,4.6,.,3.0
O=C(C[C@@H]1CC[C@@H]2[C@H](COC[C@H](O)CN2C(=O)c2ccccc2)O1)N1CCOCC1,.,.,-1.3,.,.,.
O=C(CSc1cn(Cc2ccccc2)c2ccccc12)N1CCOCC1,-14.6,0.0,78.6*,0.9,4.1,3.3
Cc1ccc(O)c(CN(C)Cc2cc(C)ccc2O)c1,-16.1,-6.7,50.6*,3.9,4.4,0.5
C[C@@H]1CCCCO[C@H](CN(C)Cc2ccccc2)[C@H](C)CN([C@H](C)CO)C(=O)c2cc(NS(=O)(=O)c3cn(C)cn3)ccc2O1,.,.,-5.6,.,.,.
N#C/C(=C\c1ccc(N2CCOCC2)o1)c1ccccc1,-8.3,-1.0,93.6*,5.6,2.2,-4.4
COc1ccc(-c2nnc(NC(=O)c3ccco3)s2)cc1,13.2,-2.2,16.3,2.6,2.6,0.2
C/C=C/c1ccc2c(c1)O[C@@H](CN(C)C(=O)C1CCOCC1)[C@H](C)CN([C@@H](C)CO)S2(=O)=O,.,.,-1.0,.,.,.
Nc1nnc(-c2cc3ccccc3oc2=O)s1,-3.5,-0.3,26.4,7.9*,4.2,-5.7
COc1cc(/C=N\Nc2nc3ccccc3[nH]2)cc(OC)c1OC,15.8,2.8,-10.4,-9.1,8.6,11.3
c1ccc(OCCNc2ccn3nc(-c4ccco4)cc3n2)cc1,.,.,48.3*,6.7,.,.
CN(C)C(=O)C[C@@H]1CC[C@H]2[C@@H](COc3ccc(NC(=O)c4ccc(F)c(F)c4)cc3C(=O)N2C)O1,.,.,-0.7,.,.,.
CCCn1c(N)c(C(=O)COC(=O)/C=C/c2ccc(OC(F)F)c(OC)c2)c(=O)[nH]c1=O,22.2*,2.3,0.4,-1.1,-3.5,1.8
CCOC(=O)c1sc(=NC(=O)c2ccc(C)cc2)n(C)c1C,-5.9,0.9,.,6.2,.,-1.3
CC(=O)Nc1ccc(-c2csc(NCc3ccco3)n2)cc1,-4.8,2.3,.,4.1,-1.3,1.5
O=C(c1noc2c1CCc1ccccc1-2)N1CCCc2ccccc21,-2.2,-0.1,.,1.5,1.2,-6.0
O=C(/C=C\Nc1ccccn1)c1ccc(Cl)cc1,-13.0,-1.0,-66.9,0.7,1.6,62.3*
CC1(C)Nc2cccc3cccc(c23)N1,3.0,0.8,4.1,-2.0,-2.2,-0.2
C[C@@H](NC(=O)C[C@H]1C[C@H]2c3cc(NC(=O)C4CCC4)ccc3O[C@H]2[C@@H](CO)O1)c1ccccc1,.,.,0.3,.,.,.
CN(C)CCNc1ncnc2c1sc1nc(N3CCCC3)c3c(c12)CC(C)(C)OC3,?,-3.9,-1.3,4.3,-6.5,-6.5
Oc1ccccc1C=NNc1nc2ccccc2s1,-4.7,0.1,50.9*,-1.7,.,-5.0
C[C@H](CO)N1C[C@H](C)[C@@H](CN(C)Cc2ccc(-c3ccccc3)cc2)Oc2ccc(NC(=O)Cn3cnnn3)cc2CC1=O,.,.,-5.7,.,.,.
O=C(NCC1COc2ccccc2O1)c1cccs1 (centres undefined),-1.3,-2.2,26.6,3.5,-4.4,1.2
C[C@@H]1CN([C@@H](C)CO)C(=O)c2cc(/C=C/c3ccccc3)cnc2O[C@H]1CN(C)Cc1ccc2c(c1)OCO2,.,.,-3.1,.,.,.
SMILES,dFosB act,CDK5 p35 inh,esBAF inh,SMARCA2 act,DYRK1A inh,Rtt109 HAT inh
C/C(=N\Nc1ccc(Cl)cc1)c1ccccn1,3.6,-1.3,48.2*,1.7,-0.7,3.3
COc1cccc(Cn2nnc(C(=O)Nc3ccc(C)cc3)c2N)c1,16.5*,1.3,28.5,-0.5,7.4,8.7
Cc1ccc(Cn2c(SCC(=O)Nc3cc(C)on3)nc3ccccc3c2=O)cc1,65.3*,1.0,-5.7,-1.6,6.7,-8.4
O=C(Nc1ccc(Cl)cn1)Nc1ccc(Cl)cn1,?,-1.8,.,-1.3,-2.1,.
C/C=C/c1cnc2c(c1)C(=O)N([C@H](C)CO)C[C@H](C)[C@@H](CN(C)S(=O)(=O)c1ccccc1)O2,.,.,3.8,.,.,.
Cc1nn(C)c(N)c1[N+](=O)[O-],-4.4,2.3,.,-2.9,-2.8,-2.8
O=C(NC(=O)c1csnn1)Nc1ccccc1Cl,2.3,-1.9,50.0*,1.6,-0.8,3.2
COc1ccc(-c2nn(-c3ccccc3)cc2/C=N/O)cc1OC,-3.7,4.2,.,-2.7,40.4,3.4
CCOC(=O)COc1ccc(Oc2nc(C)cc(OC)n2)nn1,0.5,-0.5,-1.6,7.8*,-6.9,-3.7
O=C1CN(C(=O)COC(=O)c2cccs2)c2ccccc2N1,-0.1,0.5,5.6,-3.3,5.2,3.9
COc1cccc(/C=C/C(=O)OCC(=O)c2ccc3c(c2)NC(=O)CO3)c1OC,-11.3,-1.6,-1.5,-5.6,5.8,0.4
Cc1c(C(=O)Nc2nc3ccccc3[nH]2)oc2c(Cl)cccc12,-2.5,-1.1,48.8*,2.1,-5.3,.
O=C(COc1ccccc1O)Nc1ccccc1Cl,3.1,-1.0,51.7*,2.3,4.6,4.1
CCC(=O)Nc1ccc2c(c1)C(=O)N(C)[C@H]1CC[C@@H](CC(=O)NCC3CCCCC3)O[C@H]1CO2,.,.,2.9,.,.,.
CCC1CCCN1Cn1cnc2c([nH]c3ccc(Cl)cc32)c1=O (centres undefined),-15.9,-0.4,.,9.7*,-1.7,1.8
COCCN(C(=O)CCC(=O)Nc1cc(C)on1)C(C(=O)NC(C)(C)C)c1ccccc1Cl (centres undefined),-11.6,0.4,-0.7,7.8*,-4.8,2.3
O=C(CCNC(=O)c1ccco1)Nc1nc(-c2ccccc2)cs1,.,.,52.7*,6.1,.,.
COc1ccccc1N1C(=O)c2ccccc2NC1c1ccncc1 (centres undefined),3.8,-0.9,-4.8,-0.5,-5.1,-29.5
Cc1ccccc1-c1noc(-c2cccs2)n1,-2.3,-3.0,54.2*,0.2,5.5,0.4
CC(C)CC#Cc1cnc2c(c1)C(=O)N([C@@H](C)CO)C[C@H](C)[C@@H](CN(C)C(=O)Nc1ccccc1F)O2,.,.,-1.1,.,.,.
CO[C@@H]1CN(C)C(=O)c2ccc(NS(=O)(=O)c3ccccc3F)cc2OC[C@@H](C)NC[C@H]1C,.,.,-0.5,.,.,.
COCCNC(=O)C(=O)Nc1ccc(Br)cc1,-6.4,-1.2,48.7*,2.6,24.8,4.4
Cc1cccc(N=Nc2c(N)n[nH]c2N)c1,-2.3,0.9,8.0,-1.4,-3.5,20.1
C[C@@H]1CN([C@@H](C)CO)S(=O)(=O)c2ccc(C#CC(C)(C)O)cc2O[C@H]1CN(C)CC1CCCC1,.,.,-9.0,.,.,.
